HT1080NT lethal = kills 2HG-producing HT-1080-NT fibrosarcoma cells. 360,000 compounds, 1.6% hits. Potency, µM (titrated, usually from 46.1 µM), inactives show at the top dose activity, negative = less viability, most hits filed as cytotoxic. HT-1080-NT fibrosarcoma viability, CellTiter-Glo ATP luminescence, 48 h;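 also: NT is the 2HG producing partner of a matched IDH1 knockdown line; 0% = DMSO-treated cells and -100% = media-only wells without cells; nearly all actives have a fitted effect of over 55% in size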
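HT-1080-NT; 750 cells/well; 5% FBS RPMI; 48 h compound, 37 degrees C; CellTiter-Glo luminescence; curve fitting and curve-class assignment.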
HT1080 IDH1KD tx = HT-1080 IDH1 knockdown cell toxicity (counter line); AID 686971; 360,000 compounds, 2% hits; Potency, µM (highest dose often 46.1 µM), inactives show at the highest dose activity, negative = toxicity, usual class: cytotoxic; HT-1080 IDH1 knockdown viability, ATP luminescence, 48 h;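 also: 0% = DMSO wells and -100% = cell-free medium wells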
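Knockdown cells (IDH1KD HT-1080) received compounds 2 h after plating at 750 cells/well and were kept 48 h at 37 °C in 5% FBS RPMI. A CellTiter-Glo luminescence read gave % activity for curve fitting.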
KB-3-1 cytotox = KB-3-1 parental cell cytotoxicity; KB-3-1 viability, CellTiter-Glo ATP luminescence, 72 h; Potency, µM (highest dose often 46.1 µM), usual class: cytotoxic; 400,000 compounds, 1.4% hits; also: % is scaled to controls: 0 for no effect and ±100 for the full control effect; nearly all actives have a fitted effect of over 60% in size
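Viability of parental KB-3-1 cells, measured by CellTiter-Glo luminescence, followed a 72 h incubation at 37 °C with pinned compounds in phenol-red-free DMEM containing 10% FBS.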
KB-V1 MDR tox = KB-V1 MDR subline cytotoxicity; KB-V1 MDR cells viability, CellTiter-Glo, 72 h; Potency, µM (top dose mostly 46.1 µM), actives largely listed as cytotoxic; 400,000 compounds, 3.4% hits; AID 1347076; also: % is scaled to controls: 0 for no effect and ±100 for the full control effect; nearly all actives have a fitted effect of over 60% in size
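KB-V1, DMEM (no phenol red) + 10% FBS; cpd pin-transferred, titration series; 72 h, 37 degrees C; CellTiter-Glo, luminescence. Data normalized, curve-fit.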
SW480 rereplic = induces DNA re-replication in SW480 colon adenocarcinoma cells. SW480 DNA re-replication, Hoechst DNA content imaging, 48 h. Potency, µM (series often up to 46.1 µM), for inactives: at the top dose re-replication activation, actives largely listed as activators. 340,000 compounds, 1.8% hits. AID 624297; also: % of control where 0% means no effect; nearly all actives have a fitted effect of over 55% in size
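First, 250 cells per well were seeded. Next, compound or vehicle (23 nL) was pinned in, plates sat 48 hr at 37 C. Finally Hoechst was added for 40 min before fluorescence scanning.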
MCF10A rerep = induces DNA re-replication in MCF 10a normal breast cells; MCF 10A DNA re-replication, Hoechst nuclear intensity, 48 h; Potency, µM (doses to about 46.1 µM), for the others: at the highest dose activity, positive = re-replication, most hits filed as activators; 350,000 compounds, 2.9% hits; AID 624296; also: % of control where 0% means no effect; nearly all actives have a fitted effect of over 50% in size
Active calls of the source: *; i = inactive; ? = inconclusive; · = no result given; ! = not active in a repeat; [ ] = another dose, or the depositor's remark. Hits are enriched below; roughly 8% of the tested compounds scored in any of these assays. Calls follow the shape of the dose curve; as a rule, active = well fitted curve in the direction sought with a large enough effect; inconclusive = small, poorly fitted or top-dose-only effect, or another doubt; inactive = no such curve, though single readings can be large; an effect the other way counts as inactive or inconclusive. Potency is read from the fitted curve at half-maximal effect.

SMILES	HT1080NT lethal	HT1080 IDH1KD tx	KB-3-1 cytotox	KB-V1 MDR tox	SW480 rereplic	MCF10A rerep
O=C(NCc1ccccc1Cl)c1cccc(OC2CCN(C(=O)C3CC3)CC2)c1	-8%	-4%	?	6.5µM*	0%	13%
Cc1sc2ncnc(NCc3ccco3)c2c1C	-1%	-4%	6.5µM*	2.6µM*	1%	-3%
O=C(Nc1ccc(Cl)cn1)C1CCCN(c2ncnc3c2nc2n3CCCCC2)C1 (centres undefined)	19%	12%	i	?	26µM*	2%
CC1CCN(CCOCCOc2ccc(Br)cc2Cl)CC1	-24%	-29%	?	23µM*	?	?
N#Cc1nc(Nc2cc(F)cc(F)c2)c2ncn(CCCN3CCCC3)c2n1	·	·	i	i	·	·
O=C(Nc1ccc(S(=O)(=O)N2CCc3ccccc32)cc1)c1ccc2c(c1)OCO2	?	?	i	5.2µM*	15%	2%
CCN(C(=O)C(=O)c1c(C)[nH]c2ccccc12)c1ccccc1	·	·	i	i	·	·
CS(=O)(=O)OCC(O)C(O)COS(C)(=O)=O (centres undefined)	·	·	·	·	19%	20%
CCOc1ccc(Br)cc1S(=O)(=O)Nc1ccc(C(=O)Nc2ccc(C)cc2)cc1	-11%	-17%	i	7.3µM*	0%	?
CC[C@]12c3[nH]c4cc(-c5ccco5)ccc4c3CCN1C(=O)[C@@H](CC(=O)NCc1ccc(OC)c(OC)c1)C[C@@H]2C(=O)N1CCN(C(=O)c2ccco2)CC1	-3%	-8%	i	i	4.1µM*	4%
COC(=O)c1cc2sc(Cl)cc2n1Cc1nc(-c2ccccc2F)oc1C	·	·	i	i	·	·
CC(=O)c1ccc(NC(=O)c2ccc([N+](=O)[O-])o2)cc1	?	18µM*	?	?	20%	4.6µM*
COc1ccc(-c2cc(C(=O)Nc3ccc(S(N)(=O)=O)cc3)c3ccccc3n2)cc1OC	-22%	?	i	i	5.8µM*	8.2µM*
COc1ccccc1-c1noc(CCC(=O)Nc2cccc(C(F)(F)F)c2)n1	0%	-19%	?	21µM*	1%	18%
C=CCC[C@H](Cc1ccc(F)cc1)C(=O)OC[C@@H](NC(=O)[C@@H](CC=C)CC(=O)N[C@@H](CO)Cc1ccccc1)C(C)(C)C	?	?	?	i	?	33%
COc1ccc(NC(=O)c2oc3ccccc3c2NC(=O)c2cc(C)cc(C)c2)c(OC)c1	·	·	i	i	·	·
Cc1ccc(Cc2cnc(NC(=O)c3ccco3)s2)cc1	-15%	-5%	i	18µM*	18%	15%
Cc1ccc2onc(CNC(=O)NCc3ccccc3)c2c1	·	·	i	i	·	·
Cc1ccc2sc(N3CCN(C(=O)c4ccc([N+](=O)[O-])o4)CC3)nc2c1C	1%	-9%	i	i	2%	?
CNCCCOc1ccc(Cl)cc1C(C)(C)C	?	23µM*	?	?	?	?
Cc1cc(C(=O)CSCCCn2c(=O)[nH]c3ccccc32)c(C)n1C	0%	3%	i	i	-3%[9.22 µM]	-1%
CCOc1ccc2nc(N3CCCC(C(=O)Nc4cc(Cl)c(OC)cc4OC)C3)sc2c1 (centres undefined)	·	·	i	i	·	·
O=C(/C=C\c1cn(-c2ccccc2)nc1-c1ccc2c(c1)OCCO2)N1CCOCC1	-13%	-14%	i	?	-70%	18µM*
CCOCCCNC(=O)Nc1cc(C(=O)NCc2ccc(C(C)C)cc2)ccc1N1CCCC1	·	·	i	i	·	·
COc1ccc(C(=O)OCC(=O)c2c[nH]c3ccccc23)c(OC)c1	-5%	-16%	i	i	-3%	17%
SMILES	HT1080NT lethal	HT1080 IDH1KD tx	KB-3-1 cytotox	KB-V1 MDR tox	SW480 rereplic	MCF10A rerep
O=C(N/N=C/c1cccc(O)c1)c1ccc2c(c1)OCCO2	-5%	0%	i	i	-23%	-4%
COc1ccc(S(=O)(=O)N(CC(=O)NCCSc2ccccc2)c2ccc(C)cc2)cc1	·	·	?	i	·	·
O=C(c1ccc2c(c1)N(Cc1ccc(F)cc1)CCS2)N1CCN(c2ccccc2)CC1	·	·	i	?	·	·
CCCCn1c(=NC(=O)c2ccco2)c(C(=O)OCC)cc2c(=O)n3cccc(C)c3nc21	-2%	0%	i	i	18µM*	6.5µM*
Fc1ccc(-n2cc(CNCCc3ccccn3)c(-c3ccccc3Cl)n2)cc1	21µM*	21µM*	?	21µM*	6%	?
COC(=O)CCC(=O)Nc1sc(C)c(C)c1C(N)=O	26%	21%	i	?	-5%	-1%
Oc1cc(Nc2cccnc2)cc2cccnc12	·	·	21µM*	i	?	?
CN(C)CCCN1c2ccccc2Sc2ccccc21	?	?	i	?	?	27%
CCOC(=O)c1[nH]c(C)c(C(=O)OCC(=O)NC(C)c2ccc(F)cc2)c1C (centres undefined)	3.7µM*	3.7µM*	1.8µM*	i	9.2µM*	?
CC(=O)N1c2ccccc2CC1C(=O)N1CCN(c2cccc(Cl)c2)CC1 (centres undefined)	·	·	i	i	·	·
Cc1nn(-c2ccccc2)c(OC(=O)c2ccc(Br)cc2)c1S(=O)(=O)c1ccccc1	·	·	i	i	·	·
COc1ccc(/C=N/NC(=O)c2cccc(NC(=O)c3ccccc3Cl)c2)cc1	5.8µM*	2.3µM*	16µM*	i	6.5µM*	2.6µM*
COc1ccccc1N1CCN(c2ccnc3cc(Cl)ccc23)CC1	3.7µM*	7.3µM*	6.5µM*	?	8.2µM*	2.6µM*
Cc1csc(=O)n1CC(=O)OCC(=O)c1c(N)n(C)c(=O)n(C)c1=O	0%	3%	i	?	-57%	-2%
CCOC(=O)[C@]12CCC=C1N(Cc1cccc3ccccc13)C(=O)[C@H](CC(=O)NCCCCc1ccccc1)C2	-18%	-19%	?	16µM*	·	·
Cn1nc(C(F)(F)F)c(/C=N/OC(=O)c2ccccc2)c1SCc1ccc(Cl)cc1	11%	20%	i	18µM*	18%	?
Cc1ccc(-c2nnc(CSc3nnc(COc4cccc5ccccc45)n3-c3ccccc3)o2)cc1	-16%	?	?	2.1µM*	-114%	1%
Cc1ccc2oc(C(=O)Nc3c(C(=O)Nc4ccccc4)oc4ccccc34)cc(=O)c2c1	·	·	i	i	·	·
COc1cccc(-c2cc(C(=O)Nc3cccnc3)no2)c1	?	12µM*	?	?	5%	9.2µM*
O=S(=O)(c1ccccc1)c1cnc(-c2cccnc2)nc1-c1ccc(Cl)c(Cl)c1	6%	0%	i	6.5µM*	-8%	2%

Assay outcomes: PubChem BioAssay, National Center for Advancing Translational Sciences (NCATS)
